D1 allo mod = D1 CRE-luciferase signal change, two-sided – cell-based, HEK293 D1, dopamine EC30, D1 allosteric modulator project, primary screen; 5.9% of 58,000 active; dopamine EC30 potentiation; actives deviate in either direction; D(1A) dopamine receptor (Homo sapiens), P21728; B-score at 10 µM;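 active = luminescence count or its row- and column-corrected plate score outside the 99.7% band of the plate's sample wells, on either side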
CYP2C9 inhib = blockers of cytochrome P450 2C9 activity – biochemical, luminescence, ADME assay, primary screen | CYP2C9 Supersomes, luciferin-H conversion | 20% of 96,000 active | inhibition, % at 5 µM;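 active = blocking of liver enzyme CYP2C9 beyond about 50% at 5 µM, limit read from the data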
Target sequence (P11712 whole entry, looked up): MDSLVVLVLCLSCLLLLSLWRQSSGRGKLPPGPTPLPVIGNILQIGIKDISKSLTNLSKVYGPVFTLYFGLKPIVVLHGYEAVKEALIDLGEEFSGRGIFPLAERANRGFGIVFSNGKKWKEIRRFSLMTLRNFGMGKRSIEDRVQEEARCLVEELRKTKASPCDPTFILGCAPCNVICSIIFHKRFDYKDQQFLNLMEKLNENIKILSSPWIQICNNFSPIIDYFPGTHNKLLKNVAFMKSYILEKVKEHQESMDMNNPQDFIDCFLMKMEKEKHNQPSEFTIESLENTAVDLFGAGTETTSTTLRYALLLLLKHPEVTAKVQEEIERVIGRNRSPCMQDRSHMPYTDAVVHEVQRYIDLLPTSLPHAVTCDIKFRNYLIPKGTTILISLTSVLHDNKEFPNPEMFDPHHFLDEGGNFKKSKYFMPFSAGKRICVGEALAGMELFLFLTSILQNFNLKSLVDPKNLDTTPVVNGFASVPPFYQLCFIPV
CYP2C9 act = human CYP2C9 activators, primary screen, biochemical, luminescence. 1.4% of 96,000 active. recombinant CYP2C9, luciferin-H conversion; hits give high values; factor 1 = untreated enzyme, 0 = blocked. Cytochrome P450 2C9 (Homo sapiens), P11712. AID 1024, 2008. activation factor at 5 µM;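 active = activation factor of 2 or more for CYP2C9 at a 5 µM dose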
hDAT+cocaine = changed hDAT dopamine uptake under cocaine IC80, either direction, primary screen, cocaine antagonist project, cell-based, LLC-PK1 hDAT, [14C]-dopamine uptake, MLSMR; Sodium-dependent dopamine transporter (Homo sapiens), Q01959; LLC-PK1 hDAT cells, [14C]-dopamine uptake with cocaine IC80; actives deviate in either direction; B-score at 10 µM; 1.3% of 110,000 active; AID 449768, 2010;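 active = Z score or B-score, a plate-position-corrected score, falls beyond the plate's 99.7% confidence bounds, in either direction; inactive = both scores lie inside the 99.7% bounds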
CYP2C19 inhib = blockers of cytochrome P450 2C19 activity – biochemical, luminescence, ADME assay, primary screen | P33261 | CYP2C19 Supersomes, luciferin-H EGE luminescence, 30 min | inhibition, % at 5 µM | 21% of 96,000 active;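 active = CYP2C19 inhibition above a set limit at 5 µM in the primary screen, cut at about 50% in these data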
CYP2C19 act = human CYP2C19 activators, primary screen, biochemical, luminescence | 96,000 tested, under 10 active | activation factor at 5 µM | recombinant CYP2C19, luciferin-H EGE luminescence; hits give high values; 0 = fully inhibited enzyme, 1 = untreated enzyme | Cytochrome P450 2C19 (Homo sapiens), P33261 | AID 1025, 2008;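 active = activation factor of at least 2 at 5 µM in the primary screen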
Each line names hits and unclear results; the compound was inactive in the other large screens. Sampled rows, rich in hits. Any-hit rate of the full collection: about 28%.

O=C(NCc1ccc(Cl)cc1Cl)C(=O)N1CCCCC1	CYP2C9 act 3.8 (no result: D1 allo mod)
Clc1ccccc1OCc1nc(-c2ccccn2)no1	CYP2C19 inhib 84.7 (no result: hDAT+cocaine)
CC1CCN(S(=O)(=O)c2ccc(NC(=O)Cn3nnc(-c4ccccc4F)n3)cc2)CC1	CYP2C9 inhib 80.4
CCOC(=O)N1CCN(C(=O)CSCc2ccc(C)cc2)CC1	none (no result: D1 allo mod)
CCOc1ccc(S(=O)(=O)N(CC(=O)N2CCc3ccccc32)Cc2ccco2)cc1	CYP2C9 inhib 52, CYP2C19 inhib 92 (no result: D1 allo mod)
Cc1ccc(C)n1C1CCS(=O)(=O)C1 (stereo unspecified)	D1 allo mod -4.6
CCOC(=O)c1c(NC(=O)CSc2nnnn2C)sc(CC)c1C	CYP2C19 inhib 83.2
CC1(C(=O)NCCN2CCOCC2)C=CC2(CCCCC2)N1C(=O)c1ccccc1 (stereo unspecified)	none (no result: D1 allo mod, CYP2C9 inhib, CYP2C9 act, CYP2C19 inhib, CYP2C19 act)
Cc1cccc(-c2noc(CN(C)S(=O)(=O)c3cc(Cl)ccc3Cl)n2)c1	none
O=C(Cc1c(F)cccc1Cl)Nc1ccncc1	CYP2C9 inhib 70.6, CYP2C19 inhib 81.5
COc1ccc(NS(=O)(=O)c2ccc(SC)cc2)cc1	CYP2C9 inhib 96.1, CYP2C19 inhib 100.0
CCC(=O)NCCc1nc(-c2ccccc2)no1	none (no result: D1 allo mod, CYP2C9 inhib, CYP2C9 act, CYP2C19 inhib, CYP2C19 act)
O=C(O)C1C(c2ccccc2)C(C(=O)Oc2ccccc2)C1c1ccccc1 (stereo unspecified)	none (no result: D1 allo mod)
N#Cc1c(-c2ccccc2)ccn(Cc2cccc(Cl)c2)c1=O	CYP2C9 inhib 51.4, CYP2C19 inhib 77.4 (no result: D1 allo mod)
CCOC(=O)CN(C(=O)CSc1nnc(-c2cccc(OC)c2)o1)c1ccc(F)cc1	CYP2C9 inhib 91.9, CYP2C19 inhib 85.2
CC1CN(c2nnnn2-c2ccccc2)CC(C)O1 (stereo unspecified)	CYP2C19 inhib 74
CCN(CC)CCn1c(-c2ccccc2)nc(=S)c2c1CC(C)(C)OC2	none (no result: D1 allo mod)
CCSc1nc(N)c2c3c(sc2n1)CN(C)CC3	none (no result: D1 allo mod)
Cc1ccc(Nc2nc(-c3sc(NC(=O)c4ccco4)nc3C)cs2)cc1	none (no result: D1 allo mod)
CSCCC1NC2(C(=O)Nc3c(Cl)cccc32)[C@@H]2C(=O)N(C3CCCC3)C(=O)[C@H]12 (stereo partly specified)	none
c1ccc(-c2nn3c(C4CCCCC4)nnc3s2)nc1	CYP2C9 inhib 59.3, CYP2C19 inhib 69.9
CC1(C)CC(=O)c2cnc(NC(=O)C3CCCC3)nc2C1	none
Cc1ccc(CCNC(=O)C23CN(Cc4ccccc4)CC2C(c2ccc([N+](=O)[O-])cc2)=NO3)cc1 (stereo unspecified)	none (no result: D1 allo mod)
Cc1nc(SCC(=O)NCCc2ccccc2)n[nH]1	none
CC(=O)N1CC=CC1(CC(C)C)C(=O)NCCN1CCOCC1 (stereo unspecified)	none (no result: D1 allo mod, CYP2C9 inhib, CYP2C9 act, CYP2C19 inhib, CYP2C19 act)
CCOC(=O)C(NC(=O)CC)(Nc1cc(C)on1)C(F)(F)F (stereo unspecified)	none
CCOC(=O)C1=C(C)Nc2ncnn2C1c1cc(OC)ccc1OC (stereo unspecified)	none
Cc1nc(SCC(=O)c2ccc(Cl)s2)c2oc3ccccc3c2n1	none (no result: D1 allo mod)
CCSc1nnc(NC(=O)CSc2nc3c(c(=O)n2CCOC)SC(C)C3)s1 (stereo unspecified)	none (no result: CYP2C9 inhib, CYP2C9 act, CYP2C19 inhib, CYP2C19 act)
CC1CN(CCCOc2ccccc2[N+](=O)[O-])CC(C)O1 (stereo unspecified)	none (no result: D1 allo mod)
COc1ccc(CN(Cc2nc3ccccc3c(=O)[nH]2)C(=O)NC2CCCCC2)cc1	none
CC1CCC2(CC1)Nc1ccccc1C(=O)N2c1ccccc1 (stereo unspecified)	none (no result: D1 allo mod)
COc1ccc(NC(C#N)c2ccc(OC)cc2)cc1 (stereo unspecified)	none (no result: D1 allo mod)
O=C(COC(=O)CCNS(=O)(=O)c1ccc2c(c1)OCCO2)NC1CCCc2ccccc21 (stereo unspecified)	CYP2C19 inhib 62.0
COc1ccc(OC)c(NC(=O)CCNS(=O)(=O)c2cccs2)c1	none (no result: CYP2C9 inhib, CYP2C9 act, CYP2C19 inhib, CYP2C19 act)
Cc1c(Cl)cccc1NC(=O)Cn1cccc1	none
C#CCN1C(=O)C(O)(CC(=O)c2ccc3c(c2)OCCO3)c2ccccc21 (stereo unspecified)	CYP2C19 inhib 76.7
CCOC(=O)C1=C(C)Nc2ncnn2C1c1c[nH]c2ccccc12 (stereo unspecified)	CYP2C9 inhib 59.2, CYP2C19 inhib 81.8
Clc1ccc(-c2nnc(SCc3ccon3)o2)c(Cl)c1	D1 allo mod -4.7, CYP2C9 inhib 61.9, CYP2C19 inhib 96.7
CCOC(=O)C1=C(c2cccc(F)c2)NC(=S)NC1C (stereo unspecified)	CYP2C19 inhib 72 (no result: D1 allo mod)
CC1=C(C#N)C(NC(=O)C2CC2)(C(F)(F)F)C(=O)N1 (stereo unspecified)	none
Cc1ccc(S(=O)(=O)NCC(c2cccnc2)N(C)C)cc1 (stereo unspecified)	CYP2C19 inhib 60.8 (no result: D1 allo mod)
Fc1cccc(Cl)c1Cn1nnc2c(-n3ccnc3)ncnc21	CYP2C9 inhib 66, CYP2C19 inhib 95
CC(C)N(Cc1nc(-c2ccccc2)no1)C(=O)CN(C)S(=O)(=O)c1ccccc1	CYP2C9 inhib 69.1, CYP2C19 inhib 79.4
COc1ccc(S(=O)(=O)N(CC(N)=O)C2CCCCC2)cc1Cl	CYP2C19 inhib 72.4
COc1cccc(NC(=O)Cn2c(=O)c3c(ncn3Cc3ccccc3)n(Cc3ccccc3)c2=O)c1	none (no result: D1 allo mod)
O/N=C(\COc1ccccc1O)c1ccccc1	CYP2C19 inhib 93
C=CCOc1ccc2ccccc2c1CNc1ncn[nH]1	CYP2C9 inhib 62.1, CYP2C19 inhib 84.0
CN(C)c1ccc(CN2CCCCCC2)cc1	CYP2C9 inhib 67, CYP2C19 inhib 55
COc1ccc(C(=O)NNC(=O)CN2CCC(n3nnc4cc(C(F)(F)F)ccc43)CC2)cc1	none (no result: D1 allo mod)
COc1ccc(-c2csc(NC(C)c3nc4cc(C(F)(F)F)ccc4n3CCOCCO)n2)cc1 (stereo unspecified)	none (no result: D1 allo mod, CYP2C9 inhib, CYP2C9 act, CYP2C19 inhib, CYP2C19 act)
O=C(CSc1nc2ccccc2s1)CSc1nc2ccccc2s1	none (no result: D1 allo mod)
COCCCNC(=O)CC(NS(=O)(=O)c1ccc(OC)cc1)c1ccc(OC)cc1 (stereo unspecified)	none
COc1ccc(Oc2nnc(-c3ccccc3)cc2C#N)cc1	none (no result: D1 allo mod)
O=C(O)C(Cc1ccccc1)N1Cc2ccccc2C1=O (stereo unspecified)	none (no result: D1 allo mod)
COc1ccc(CCNC(=S)Nc2ccccc2C)cc1	none (no result: D1 allo mod)
Cc1[nH]n2c(=O)c3c(nc2c1-c1cccc2ccccc12)CCC3	none (no result: D1 allo mod)
CC1CN(S(=O)(=O)c2ccc(NC(=O)CCN3C(=O)c4ccccc4C3=O)cc2)CC(C)O1 (stereo unspecified)	CYP2C9 inhib 57.3 (no result: hDAT+cocaine)
COc1cccc(-c2cc(C(F)(F)F)nc(-n3cncn3)n2)c1	hDAT+cocaine 3.31
COc1ccc(-c2nnc(SCc3ncc(-c4ccccc4)o3)o2)cc1	CYP2C19 inhib 86.7

Compound activity (PubChem)
